From PubChem BioAssay
GPR151 activ = activates the human receptor GPR151; Q8TDV0; PathHunter beta-arrestin GPR151 cells, luminescence; activation, % at 11.2 µM; actives 1% (n = 650,000); in the data active = activation above about 4.9%;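 also: 0% = median of compound wells and 100% = cells with positive control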
TEAD-YAP block = TEAD-YAP interaction inhibition; inhibition, % at 9.12 µM; HEK-TIYL cells, TEAD-Gal4/YAP UAS-luciferase luminescence; actives 1.4% (n = 640,000); in the data active = inhibition above about 32%;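 also: 0% = median of test compound wells and 100% = reference inhibitor wells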
FBW7 act = activators of human E3 ligase FBW7; Q969H0; AlphaScreen FBW7–phospho-cyclin E peptide binding, activator screen; normalized activity (activation), % at 26.1 µM; actives 0.13% (n = 650,000); AID 1259310; in the data active = normalized activity above about 1.9%;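 also: purified mutant Fbw7 with reduced substrate affinity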
Target sequence (Q969H0 whole entry, looked up): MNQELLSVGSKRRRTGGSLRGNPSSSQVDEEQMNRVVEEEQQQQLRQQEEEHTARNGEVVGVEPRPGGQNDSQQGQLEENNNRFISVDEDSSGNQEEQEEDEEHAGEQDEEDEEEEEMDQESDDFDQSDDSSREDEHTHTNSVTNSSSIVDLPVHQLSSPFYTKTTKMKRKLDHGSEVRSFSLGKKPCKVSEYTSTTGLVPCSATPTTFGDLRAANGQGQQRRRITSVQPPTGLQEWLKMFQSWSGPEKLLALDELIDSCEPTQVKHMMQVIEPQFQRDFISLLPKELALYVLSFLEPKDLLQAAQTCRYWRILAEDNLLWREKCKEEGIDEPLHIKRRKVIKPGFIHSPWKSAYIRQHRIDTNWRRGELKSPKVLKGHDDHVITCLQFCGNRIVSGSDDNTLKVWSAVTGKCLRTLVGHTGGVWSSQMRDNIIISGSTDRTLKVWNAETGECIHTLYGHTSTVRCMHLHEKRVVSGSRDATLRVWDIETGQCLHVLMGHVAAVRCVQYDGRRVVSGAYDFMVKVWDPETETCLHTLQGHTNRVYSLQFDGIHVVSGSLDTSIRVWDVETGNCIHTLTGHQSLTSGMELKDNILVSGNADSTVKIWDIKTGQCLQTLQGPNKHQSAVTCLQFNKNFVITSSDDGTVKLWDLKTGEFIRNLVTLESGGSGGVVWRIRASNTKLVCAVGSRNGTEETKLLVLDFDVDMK
MITF inh = human MITF inhibition, primary screen | O75030 | AlphaScreen MITF homodimerization, bead proximity signal | inhibition, % at 2.6 µM | actives 0.91% (n = 650,000) | AID 1259374; in the data active = inhibition above about 50%;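 also: 0% = vehicle wells with protein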
GPR151 confirm = confirmation of human GPR151 activators; GPR151 PathHunter beta-arrestin cells, luminescence, 90 min; % of EA-reagent control over plate median; 6,700 tested, under 10 active; AID 1508609; activation, % at 11.2 µM; shares compounds with GPR151 activ;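 active = mean percent activation across replicates above the confirmation screen cutoff of 4.91%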
GPR119 counter = GPR119 activation, counter-screen for GPR151 activators; activation, % at 11.2 µM; shares compounds with GPR151 activ; AID 1508611; GPR119 PathHunter beta-arrestin cells, luminescence, 90 min; 0 = compound-well median, 100 = enzyme-acceptor control; actives 0.3% (n = 6,700);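 active = mean percent activation in the counterscreen above 29.09%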;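 also: counterscreen on off-target GPR119 to flag nonselective hits from the GPR151 activator screen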
An asterisk follows results filed as active; nt = no result shown; ! = not active in a repeat. Shown are actives, neighbours in structure and some others; about 3.4% of the full set was active somewhere.

SMILES	GPR151 activ	TEAD-YAP block	FBW7 act	MITF inh	GPR151 confirm	GPR119 counter
COc1ccccc1/C=C/C=C1N=C(/C=C/c2ccc(Cl)cc2Cl)OC\1=O	1.2	-13.1	-0.1	-0.2	nt	nt
CC(=O)N1CCc2cc(Br)cc(S(=O)(=O)N3CCC(O)(c4cccc(C(F)(F)F)c4)CC3)c21	4.9*	2.1	0.3	-2.5	-0.6	11.3
CS(=O)(=O)NCC1CCC(C(=O)NC2CCN(Cc3ccccc3)CC2)CC1 (centres undefined)	5.6*	3.3	0.4	7.6	0.7	10.8
c1cncc(-c2noc(C34CC5CC(CC(C5)C3)C4)n2)c1	6.9*	-2.9	0.0	-10.0	1.9	-0.2
COc1ccccc1CNC(=O)COc1cccc2ccccc12	5.6*	-14.0	0.1	23.1	0.8	3.1
C/C(=N\NC(N)=O)c1ccc([N+](=O)[O-])cc1	3.4	0.7	-0.1	1.1	nt	nt
O=C(CC1(c2ccccc2)CC(=O)N(Cc2cccnc2)C1=O)N1CC[C@@H]2CCCC[C@H]2C1 (some centres undefined)	9.5*	-3.8	0.0	2.6	-0.8	-2.0
CCN1CCn2c3c(c4cc(Br)ccc42)CCCC31 (centres undefined)	1.4	-12.1	-0.3	5.4	nt	nt
CCOC(=O)c1c(NC(=S)NC(=O)N(C)C)sc(C)c1-c1cccs1	5.1*	-0.2	-0.1	1.3	0.7	6.8
COc1cc(C(=O)Nc2cc(C)c(O)cc2C)cc(OC)c1OC	6.1*	4.7	0.0	-6.0	1.1	4.2
CCOC(=O)N1CCN(Cc2cccc(OC)c2OC)CC1	-0.4	12.6	-0.2	-9.8	nt	nt
CCCCNCc1cc(Cl)c(OCC(=O)NC(C)(C)C)c(OCC)c1	7.0*	8.0	0.6	-9.9	0.1	5.8
FC(F)(F)c1cccc(N2CCN(Cc3cccnc3)CC2)c1	-0.8	6.8	-0.1	45.6	nt	nt
COc1ccc2nc(NC(=O)C34CCC(C)(C(=O)C3)C4(C)C)sc2c1 (centres undefined)	9.1*	-10.9	-0.1	-4.4	-0.5	-9.0
Cc1cc(C)c(C2=NON3N(C(=O)C(C)(C)C)c4ccccc4N23)c(C)c1	0.8	10.9	0.2	21.6	nt	nt
COc1cccc(NC(=O)C(=O)NCC2CCCN2S(=O)(=O)c2ccccc2)c1 (centres undefined)	1.8	-55.3	0.1	-5.1	nt	nt
Cc1cc(NC(=O)COc2ccc(NC(=O)c3ccco3)cc2)no1	0.0	1.4	0.3	10.7	nt	nt
CCCN(CCC)CCCNC(=O)C(=O)Nc1ccc(I)cc1	10.9*	3.1	0.1	-1.1	0.1	-0.1
O=C(NCCCO)/C(=C/c1ccccc1F)NC(=O)c1ccccc1	5.0*	5.1	0.0	-2.1	0.1	6.1
O=C(Nc1ccc(Cl)cc1)C1CC(c2ccccc2O)=NO1 (centres undefined)	5.5*	-10.9	-0.1	-3.6	-0.8	-17.2
CCCC(=O)Nc1ccc(N(CC)CC)cc1C	-0.5	0.8	0.0	-2.2	nt	nt
CCCCN(C)C(=O)c1sc2ncnc(N(C)c3ccccc3)c2c1C	-0.3	-12.6	-0.1	-2.5	nt	nt
COc1ccc(CN2CCN(Cc3cccn3C)CC2)c(OC)c1OC	0.0	0.6	-0.2	46.5	nt	nt
COc1ccc(Cn2nnnc2CN(CCCO)Cc2cc3cc(C)ccc3[nH]c2=O)cc1	6.7*	6.9	-0.1	12.9	-1.3	-14.4
O=C(NCC1CCCO1)c1ccc2c(=O)n(CC3CCCO3)c(SCc3cc(=O)n4ccccc4n3)nc2c1 (centres undefined)	0.7	3.5	0.7	16.5	nt	nt
SMILES	GPR151 activ	TEAD-YAP block	FBW7 act	MITF inh	GPR151 confirm	GPR119 counter
CC(C)n1c(Nc2ccc(N3CCOCC3)cc2)nc2c(Nc3ccc(N4CCOCC4)cc3)ncnc21	-1.3	11.1	0.2	13.3	nt	nt
Cc1ccnc(NC(=O)CCC(=O)N(CC(=O)NCc2ccccc2)c2ccc(F)cc2)c1	0.6	-0.1	0.0	8.9	nt	nt
CCOC(=O)c1ccc(NC(=O)CCSc2nc(N)c3c(C)c(C)sc3n2)cc1	6.8*	0.9	-0.1	0.6	0.1	0.1
CSc1nc2sccn2c(=O)c1C(=O)NCCCO	-0.2	5.7	0.5	19.5	nt	nt
O=C(c1cccc(S(=O)(=O)N2CCCC2)c1)c1nnc(-c2ccncc2)o1	8.2*	-0.8	0.0	4.5	0.0	5.5
COc1ccc2c(c1)OC[C@@H](Cc1ccc(OC)c(OC)c1)[C@@H]2O	5.0*!	-3.4	-0.1	-13.2	0.4	-0.6
C/C(=N\NC(=O)c1cc(-c2cccs2)[nH]n1)c1ccc(O)cc1	-1.3	-6.3	0.0	-10.5	nt	nt
O=C(Nc1cc(Cl)ccc1O)C1CC(c2ccccc2O)=NO1 (centres undefined)	0.4	1.9	0.0	-4.4	nt	nt
c1ccc2c(OCCCN3CCNCC3)cccc2c1	0.0	4.6	-0.4	37.7	nt	nt
Nc1ccc(O)c(-c2nc3cc(N)ccc3o2)c1	-6.4	-23.8	0.1	5.6	nt	nt
O=C(Nc1cc(Cl)ccc1Oc1ccc(Cl)c2ccccc12)c1cc(Cl)cc(Cl)c1O	0.8	3.9	-0.2	2.2	nt	nt
Cc1ccc(CCNC(=O)NCc2noc3ccccc23)cc1	-1.3	-12.4	-0.1	0.3	nt	nt
N#Cc1ccc(C(=O)NCc2nc(-c3ccncc3)n[nH]2)cc1	5.3*	7.8	0.3	14.6	-0.2	-0.7
CCOc1cc(/C=N/NC(=O)c2cc(C(C)C)[nH]n2)ccc1O	-1.3	6.2	0.1	6.5	nt	nt
Cc1ccc(/C=C2/SC(=S)N(CC(=O)Nc3ccccc3O)C2=O)cc1	7.3*	-2.8	-0.1	7.6	1.2	-4.5
CCCC(c1nnnn1CCOC)N1CCN(c2cccc(C(F)(F)F)c2)CC1 (centres undefined)	5.4*	-9.2	-0.2	-0.3	-1.4	-10.8
Cn1c(Nc2nc3ncnc(NCCOc4ccccc4)c3[nH]2)nc2ccccc21	4.9*	6.1	-0.4	20.0	-0.6	-10.2
CCc1cccc(NC(=O)CCC(=O)Nc2cccc(CC)c2)c1	7.5*	-3.0	-0.1	14.3	-0.3	-15.2
CCOc1ccc(S(=O)(=O)NCc2ccco2)c(C)c1C	-0.9	-9.0	-0.1	-0.7	nt	nt
COc1ccccc1N1CCN(CCN2CCN(C)CC2)CC1	12.5*	-2.0	-0.1	4.8	0.2	-10.6
O=C(Nc1ccc(Cl)cc1Cl)c1cccs1	-0.6	-28.4	0.1	-14.3	nt	nt
Cc1nn(-c2ccccc2)c(Cl)c1C(=O)Nc1nnc(COc2ccccc2)s1	5.5*	10.8	-0.2	-0.1	1.5	7.5
COc1ccc(NC(=O)C2C3C=CC4(O3)C2C(=O)N(C(C)CCc2ccccc2)C4C(=O)NC2CCCC(C)C2C)cc1 (centres undefined)	7.0*	9.0	-0.1	0.7	-0.1	-3.1
Cc1nc2c(C(=O)NCc3ccc4c(c3)OCO4)cnn2c(C)c1Cc1cccc(Cl)c1	-0.8	4.5	0.0	0.9	nt	nt
